Test system: HepG2
Assay: GSK_TCMDC: Percent inhibition of human HepG2 cell line. Test compounds present at 10uM.
Type: functional

Row | Structure (SMILES) | Inhibition [%]
1 | Cc1ccccc1C1CCN(C2CCC(NC(=O)/C=C/c3c[nH]c4ccccc34)CC2)CC1 (configuration not stated) | 30
2 | O=C(O)C(F)(F)F.c1cc(CNCCN2CCNCC2)cc(-c2ccc(-c3nc4ccccc4[nH]3)cc2)c1 | 3
3 | Br.CC(C)(C)c1ccc(OCCCON2C(N)=NC(N)=NC2(C)C)cc1 | 77
4 | CCN(CCCN1CCCCC1)c1cc(C)nc(Nc2ccc(C)c(F)c2)n1.O=C(O)C(F)(F)F | 20
5 | Cc1cccc2nc(-c3cccc(-c4ccc(NC(=O)NCc5cccc(F)c5)cc4)c3)[nH]c12 | 40
6 | CC(C)Cn1c(Sc2ccc(C#N)c([N+](=O)[O-])c2)nnc1-c1ccc(N(C)C)cc1 | 4
7 | CC(C)N1CCN(C(CN2CCN(CCCOc3ccc(-c4ccccc4)cc3)CC2)c2ccc(F)cc2)CC1.Cl (configuration not stated) | 100
8 | N#Cc1ccc(-c2ccc(C(=O)NCCCCN3CCC(c4ccc5c(c4OCc4ccncc4)CCCC5)CC3)cc2)cc1 | 41
9 | CN1CCN(CCCNCc2ccc(Nc3nccc(Nc4ccc(Oc5ccccc5)cc4)n3)cc2)CC1 | 17
10 | c1ccc(Oc2ccc(Nc3ccnc4ccc(-c5ccccn5)cc34)cc2)cc1 | 4
11 | N#Cc1ccc(CN2CCCN(Cc3cccc(NC(=O)c4ccc(Cl)c(Cl)c4)c3)CC2)cc1.O=C(O)C(F)(F)F | 19
12 | Cl.NOCCCCOc1ccc(Br)cc1 | 0
13 | COc1cc(C2C(Oc3ccccc3)C(=O)N2Cc2ccc(F)cc2)cc(OC)c1OC (configuration not stated) | 0
14 | N#Cc1cccc(NC(=O)Nc2cccc(-c3cccc(-c4nc5ccccc5[nH]4)c3)c2)c1 | 46
15 | CCOc1ccc(Nc2nc(N)c3ccccc3n2)cc1.Cl | 28
16 | O=C(NCc1ccc(Cl)c(Cl)c1)c1ccc(C2CCCN(Cc3ccc4[nH]cnc4c3)C2)cc1 (configuration not stated) | 9
17 | CCCCCCc1cc(OC)c(OC)cc1C(C)Nc1ccnc2cc(Cl)ccc12 (configuration not stated) | 6
18 | COc1ccccc1CN1CCC(NC(=O)c2ccc(-c3cccc(Cl)c3)s2)CC1.O=C(O)C(F)(F)F | 49
19 | CN1CCCN(Cc2cccc(-c3cccc(NC(=O)c4cccc(C#N)c4)c3)c2)CC1.O=C(O)C(F)(F)F | 18
20 | CC(C)Oc1ccc(C=CC(=O)Nc2noc3ccccc23)cc1 | 2
21 | CN(C)CCOc1ccc(N2CCN(CCCCNC(=O)c3ccc(/C=C/c4cc(Cl)cc(Cl)c4)cc3)CC2)cc1 | 97
22 | CCOc1c(CNCCCNc2nc3ccccc3[nH]2)cc(I)cc1OC.Cl | 42
23 | COc1cccc2c(N/N=C/c3ccc([N+](=O)[O-])cc3)ccnc12 | 25
24 | CN(c1ccccc1)c1ccnc(NC(=N)Nc2ccc(Cl)cc2)n1 | 30
25 | O=C(CCN(Cc1ccco1)c1nc(-c2ccc(F)cc2)nc2ccccc12)NC1CC1 | 0
26 | O=C(Nc1cccc(C(F)(F)F)c1)c1cccc(S(=O)(=O)NC2CCCN(CC3CCCCC3)C2)c1.O=C(O)C(F)(F)F (configuration not stated) | 18
27 | N#Cc1cccc(C(=O)Nc2ccc(-c3ccc(CN4CCCC4)cc3)cc2)c1.O=C(O)C(F)(F)F | 38

From ChEMBL document CHEMBL1157539, “Thousands of chemical starting points for antimalarial lead identification” (Nature, 2010)
